In all, about 94,000 compounds went through this assay and about 2,100 (2.2%) were called active. Cut-off read from the data, not from the text of the source: active = activity change below about -80%; inconclusive = no clear call, values can overlap the other calls; inactive = above that. The list comes from a sample in which actives are over-represented; it also holds similar structures and randomly drawn compounds.

The assay in a line: P. falciparum Dd2 growth inhibitors, primary screen, SYBR Green fluorescence, single dose replicates (AID 1159554). To be noted: 72 h, at 10 µM, hits give low values.
For the compound `COc1ccc(S(=O)(=O)N(C)C[C@H]2Oc3c(NC(=O)Nc4cccc5ccccc45)cccc3C(=O)N([C@@H](C)CO)C[C@H]2C)cc1`, the activity change was -88.1% (active).
The value for `O=C1CN(Cc2ccccc2)C[C@H]2[C@H](c3ccc(-c4ccccc4)cc3)[C@@H](CO)N12` was -11% (inactive); that for `C[C@@H]1CN([C@H](C)CO)C(=O)c2cccc(NC(=O)c3cnccn3)c2O[C@@H]1CN(C)Cc1ccc(C(=O)Nc2ccccc2N)cc1` was -88.3% (active).
`C[C@H]1CCCCO[C@@H](CN(C)C(=O)Nc2ccccc2)[C@@H](C)CN([C@@H](C)CO)C(=O)c2cc(NC(=O)Nc3ccc(F)cc3)ccc2O1`: the activity change is -17.9% (inactive).
The value for `C[C@@H]1CN([C@@H](C)CO)S(=O)(=O)c2ccc(/C=C/c3ccccc3)cc2O[C@H]1CN(C)C(=O)C1CC1` was -88.7% (active); that for `C/C=C/c1ccccc1[C@@H]1[C@@H](CO)N(S(=O)(=O)c2cccc(F)c2)[C@H]1C#N` was -88% (active); that for `CCCNC(=O)c1cc2c(c(-c3cccc(-c4ccc(F)cc4)c3)n1)[C@@H](CCO)N([S@](=O)C(C)(C)C)C2` was -18.8% (inactive).
As to `CO[C@@H]1CN(C)C(=O)c2cc(NC(=O)Nc3cc(F)ccc3F)ccc2OC[C@@H](C)N(C)C[C@H]1C`, the activity change is -36.8% (inactive).
For the compound `COc1ccc2c3c([nH]c2c1)[C@@H](CO)N(Cc1cc(F)ccc1F)CC31CN(C(=O)C2CCC2)C1`, the activity change was -89.2% (active).
The value for `CCCNC(=O)N1CC2(CCN(Cc3ccc(F)cc3)CC2)c2c([nH]c3cc(OC)ccc23)[C@@H]1CO` was -77.7% (inactive); that for `CC(=O)N1Cc2cc(C(=O)NCc3cc(F)cc(F)c3)nc(-c3cccc(C4=CCCC4)c3)c2[C@@H]1CCO` was -66.6% (inactive).
In the case of `C[C@H](CO)N1C[C@H](C)[C@@H](CN(C)C(=O)Cc2cccnc2)Oc2ncc(-c3ccncc3)cc2C1=O`, the activity change was 14.1% (inactive).
Consider `COc1ccc2c3c(n(C)c2c1)[C@@H](CO)N(C(C)=O)CC31CCN(Cc2nccs2)CC1`, for which the activity change is -11.3% (inactive).
`COc1ccccc1-c1ccc2c(c1)O[C@@H](CN(C)C)[C@H](C)CN([C@H](C)CO)S2(=O)=O`: the activity change is -28.9% (inactive).
With `COc1ccc(C#Cc2ccc3c(c2)O[C@@H](CN(C)C(=O)Nc2cccc(OC)c2)[C@H](C)CN([C@H](C)CO)S3(=O)=O)cc1`, the activity change was -89.8% (active).
The result for `Cc1ccc(S(=O)(=O)Nc2ccc3c(c2)C(=O)N([C@H](C)CO)C[C@@H](C)[C@H](CN(C)Cc2ccccc2)OCCCC[C@H](C)O3)cc1` reads -43.7% (inactive); that for `COc1ccc2c3c([nH]c2c1)[C@@H](CO)N(C(=O)CC1CC1)CC31CCN(Cc2cccnc2)CC1`, -7.62% (inactive).
The result for `CC(C)C(=O)Nc1ccc2c(c1)C(=O)N(C)[C@H]1CC[C@H](CC(=O)NCc3ccc(F)cc3)O[C@H]1CO2` reads -8.71% (inactive).
The value for `Cc1ccc(S(=O)(=O)N(C)C[C@H]2OCc3ccccc3-c3ccccc3C(=O)N([C@@H](C)CO)C[C@@H]2C)cc1` was -59.6% (inactive); that for `C[C@@H]1CCCCO[C@@H](CN(C)C(=O)Nc2ccc(F)cc2)[C@H](C)CN([C@H](C)CO)C(=O)c2cc(NC(=O)Nc3cccc4ccccc34)ccc2O1` was -24.3% (inactive); that for `CCC(=O)N(C)C[C@H]1Oc2cc(-c3cccc(C#N)c3)ccc2S(=O)(=O)N([C@@H](C)CO)C[C@@H]1C` was 7.55% (inactive).
For `Cc1noc(C)c1NC(=O)N(C)C[C@@H]1Oc2cc(Br)ccc2S(=O)(=O)N([C@@H](C)CO)C[C@H]1C`, the activity change was 12.9% (inactive).
The result for `C[C@H]1CN([C@@H](C)CO)S(=O)(=O)c2ccc(C#Cc3ccccc3)cc2O[C@@H]1CN(C)C(=O)C1CC1` reads -86.3% (active).
`O=C(NCCN1CCCCC1)[C@@H]1N[C@@H]2c3ccc(-c4ccccc4)c(=O)n3C[C@@H]2[C@H]1CO`: the activity change was 50.6% (inactive).
Take `CCC(=O)N1C[C@H](C)[C@H](OC)CN(C)C(=O)c2cc(NC(=O)Nc3cccc(F)c3)ccc2OC[C@@H]1C`: the activity change was -86.1% (active).
For the compound `CO[C@H]1CN(C)C(=O)c2cc(NC(=O)C3CC3)ccc2OC[C@H](C)N(CC2CCCC2)C[C@@H]1C`, the activity change was -38.7% (inactive).
The value for `O=C(NC1CCC1)[C@@H]1[C@@H](CO)[C@@H]2Cn3c(ccc(/C=C/c4ccccc4)c3=O)[C@@H]2N1Cc1ccncc1` was -2.62% (inactive).
The result for `COc1ccc(-c2ccc3c(c2)O[C@H](CN(C)Cc2ccccc2C(=O)O)[C@H](C)CN([C@@H](C)CO)S3(=O)=O)cc1` reads -14.1% (inactive); that for `C[C@@H]1CCCCO[C@@H](CN(C)S(=O)(=O)c2cn(C)cn2)[C@H](C)CN([C@@H](C)CO)C(=O)c2cc(NC(=O)Nc3ccccc3)ccc2O1`, -13.9% (inactive).
As to `C[C@@H]1CN([C@H](C)CO)C(=O)Cc2cc(NC(=O)Nc3ccc4c(c3)OCO4)ccc2O[C@@H]1CN(C)Cc1ccc(C(=O)Nc2ccccc2N)cc1`, the activity change is -76.5% (inactive).
`C[C@H](CO)N1C[C@H](C)[C@H](CN(C)S(=O)(=O)c2ccccc2)Oc2c(NC(=O)CCCCCC(=O)Nc3ccccc3N)cccc2C1=O`: the activity change was -73.2% (inactive).
The result for `COc1ccc2c3c([nH]c2c1)[C@H](CO)N(CC1CC1)CC31CN(C(=O)Nc2cccc(F)c2)C1` reads -49.9% (inactive); that for `CO[C@@H]1CN(C)C(=O)c2cc(NC(=O)C3CCOCC3)ccc2OC[C@H](C)N(Cc2cccnc2)C[C@@H]1C`, 14.9% (inactive); that for `COc1ccc2c3c(n(C)c2c1)[C@H](CO)N(Cc1cccnc1)CC31CCN(Cc2cccnc2)CC1`, -77.6% (inactive).

The record behind these values is PubChem BioAssay AID1159554 (Broad Institute, 2015).
